# Potency and affinity values are given separately. Values without a mark were called inactive. No rule for the calls is given here.
# Target: Kelch-like ECH-associated protein 1 (Homo sapiens) + Nuclear factor erythroid 2-related factor 2 (Homo sapiens) (UniProt Q14145+Q16236)
# Assay: Keap1-Nrf2 protein-protein interaction inhibitors, dose response, biochemical, fluorescence polarization, cherry-picked samples (AID 588683);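 also: Kelch domain of Keap1 binding a fluorescein-labelled 9mer Nrf2 peptide; more negative means stronger inhibition of peptide binding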
# Conditions: Keap1/Nrf2 peptide fluorescence polarization, plate reader; series mostly up to 26 µM; activity change, negative = inhibition: at the top concentration
# Chain of Kelch-like ECH-associated protein 1 (Homo sapiens) + Nuclear factor erythroid 2-related factor 2 (Homo sapiens) (Q14145 whole entry, looked up, the tested form may be a part): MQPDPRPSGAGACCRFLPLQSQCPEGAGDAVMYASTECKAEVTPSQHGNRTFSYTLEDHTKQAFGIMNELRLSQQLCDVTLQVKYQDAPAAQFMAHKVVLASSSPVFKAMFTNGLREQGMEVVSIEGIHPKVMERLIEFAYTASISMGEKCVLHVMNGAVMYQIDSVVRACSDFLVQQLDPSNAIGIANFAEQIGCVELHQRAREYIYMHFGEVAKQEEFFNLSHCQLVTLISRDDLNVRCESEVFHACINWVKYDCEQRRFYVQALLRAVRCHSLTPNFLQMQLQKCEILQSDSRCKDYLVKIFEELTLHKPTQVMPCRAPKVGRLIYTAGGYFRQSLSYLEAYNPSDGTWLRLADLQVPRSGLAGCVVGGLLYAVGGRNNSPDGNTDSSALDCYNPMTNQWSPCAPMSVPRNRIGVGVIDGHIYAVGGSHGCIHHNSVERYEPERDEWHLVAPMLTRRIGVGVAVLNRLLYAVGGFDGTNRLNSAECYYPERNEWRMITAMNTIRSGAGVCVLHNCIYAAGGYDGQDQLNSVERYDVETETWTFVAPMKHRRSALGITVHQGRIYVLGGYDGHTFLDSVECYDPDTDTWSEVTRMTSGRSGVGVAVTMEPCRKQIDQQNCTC
# Chain of Kelch-like ECH-associated protein 1 (Homo sapiens) + Nuclear factor erythroid 2-related factor 2 (Homo sapiens) (Q16236 whole entry, looked up, the tested form may be a part): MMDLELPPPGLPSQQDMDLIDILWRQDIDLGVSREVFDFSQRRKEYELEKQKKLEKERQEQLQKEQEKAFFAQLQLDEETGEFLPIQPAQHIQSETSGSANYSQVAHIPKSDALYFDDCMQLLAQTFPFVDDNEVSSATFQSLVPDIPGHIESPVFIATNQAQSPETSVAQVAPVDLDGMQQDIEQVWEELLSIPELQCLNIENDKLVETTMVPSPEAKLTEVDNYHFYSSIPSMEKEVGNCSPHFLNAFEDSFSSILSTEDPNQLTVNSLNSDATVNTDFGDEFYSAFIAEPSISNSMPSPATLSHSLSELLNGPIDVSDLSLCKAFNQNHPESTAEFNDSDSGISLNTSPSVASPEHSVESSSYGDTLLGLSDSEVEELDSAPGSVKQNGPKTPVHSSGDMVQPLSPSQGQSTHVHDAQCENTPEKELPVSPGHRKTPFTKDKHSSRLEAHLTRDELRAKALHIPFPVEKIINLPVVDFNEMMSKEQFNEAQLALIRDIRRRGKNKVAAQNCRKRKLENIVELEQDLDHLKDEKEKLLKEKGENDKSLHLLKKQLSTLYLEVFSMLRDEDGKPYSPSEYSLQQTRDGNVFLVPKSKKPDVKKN
row,SMILES,"activity change, negative = inhibition"
1,O=C(O)c1cccc2c1NC(C(=O)O)C1CC(Sc3ccccc3[N+](=O)[O-])C(Cl)C21 (stereo unspecified),-8.32%
2,COCCNC(=O)Cn1cc(/C=C2\C(=O)NC(=O)N(c3cccc(C)c3C)C2=O)c2ccccc21,5.42%
3,CN1CC=C2C(C#N)=C(N)C(C#N)(C#N)C(c3ccncc3)C2C1 (stereo unspecified),-17.4%
4,CC1(O)CCN2C(=O)CCc3cccc1c32 (stereo unspecified),34.6%
5,COc1ccc(-n2c(CNCCc3ccc(C)cc3)nc3ccccc3c2=O)cc1,-0.955%
6,CN1/C(=C\C=C2C(=O)NC(=O)NC2=O)C(C)(C)c2ccccc21,211%
7,CCCCc1ccc(C(=O)O)nc1,1.5%
8,CCn1cc(C=C2C(=O)NC(=O)NC2=O)c2ccccc21,32%
9,Cc1cc(C=C2C(=O)NC(=O)NC2=O)c(C)n1-c1cccnc1,-6.36%
10,CCOC(=O)c1c(/N=C/c2c(O)n(-c3cccc(C)c3)c(=O)[nH]c2=O)sc2c1CCCC2,15.4%
11,Cn1cc(/C=C2\C(=O)NC(=O)N(c3ccccc3)C2=O)c2ccccc21,-8.02%
